Screens as filed in PubChem BioAssay.
Sampled rows, rich in hits. Any-hit rate of the full collection: about 1.4%.
Polio RdRp inh: inhibitors of poliovirus RNA polymerase binding and polymerization; P03300; % elongation, % (compound at 16.7 µg/mL); poliovirus polymerase elongation, fluorescence polarization; hits give low values; 150,000 compounds, 0.66% hits; in the data active means % elongation below about 90%
Target sequence (P03300 1749-2209 limits assumed): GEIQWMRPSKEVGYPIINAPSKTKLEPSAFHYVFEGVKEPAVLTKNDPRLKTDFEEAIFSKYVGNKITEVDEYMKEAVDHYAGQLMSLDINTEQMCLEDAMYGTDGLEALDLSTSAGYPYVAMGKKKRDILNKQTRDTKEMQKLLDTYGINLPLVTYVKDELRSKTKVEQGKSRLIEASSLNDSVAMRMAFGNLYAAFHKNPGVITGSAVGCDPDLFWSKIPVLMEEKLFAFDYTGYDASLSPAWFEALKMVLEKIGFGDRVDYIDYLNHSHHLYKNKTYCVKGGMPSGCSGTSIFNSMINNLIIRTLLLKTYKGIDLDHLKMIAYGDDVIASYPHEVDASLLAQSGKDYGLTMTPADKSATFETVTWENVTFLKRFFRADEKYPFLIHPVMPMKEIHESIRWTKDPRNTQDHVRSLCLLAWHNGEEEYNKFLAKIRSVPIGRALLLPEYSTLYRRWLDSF
AID504770: growth inhibitors of E. coli YBA685 in a screen for V. cholerae RctB (chromosome II replication) inhibitors | z-score (concentration not given with the values) | 130,000 compounds, 0.27% hits | E. coli YBA685 rctB-dependent plasmid, OD600 growth, 3 h; hits give low values | AID 504770; in the data active means z-score below about -2, passing the limit was not always enough
Mtb MbtI inh: blocks the Mycobacterium tuberculosis siderophore enzyme MbtI; purified MbtI enzyme, fluorescence intensity read-out; inhibition, % (concentration not given with the values); 100,000 compounds, 0.89% hits; in the data active means inhibition mostly above about 56%, no sharp cut-off; inactive means mostly below about 77%
MenB inh: inhibitors of Mycobacterium tuberculosis MenB enzyme. AID 540299. P9WNP5. inhibition, % (concentration not given with the values). MenB enzyme assay, absorbance read-out. 100,000 compounds, 0.43% hits; in the data active means inhibition above about 21%, passing the limit was not always enough
Numbers stand for hits.

For CCOc1ccccc1C1C(C#N)=C(SC)NC(=O)C1C(=O)OC (stereo unspecified) the results were AID504770 inactive.
Screening CCc1nn(CC(=O)NCc2ccc(C)cc2)c(=O)c2cc3occc3n12 returned Polio RdRp inh 72.
Screening C/C(=N\NC(=O)c1ccn[nH]1)c1cc(O)ccc1O returned Polio RdRp inh inactive, AID504770 inactive, Mtb MbtI inh 71 and MenB inh inactive.
For NC(=O)C(c1ccccc1)c1ncc(C(F)(F)F)cc1Cl (stereo unspecified) the results were AID504770 -2.7.
CCc1ccc(Nc2ncnc3sc4c(c23)CCCC4)cc1 was read as Polio RdRp inh inactive.
For C/C(=N\NC(=O)c1cccnc1)c1ccc(Cl)s1 the results were Polio RdRp inh inactive, AID504770 inactive, Mtb MbtI inh inactive and MenB inh inactive.
Clc1ccc(C=Nc2ccc(-c3csnn3)cc2)cc1 was read as AID504770 inactive.
For N/C(COc1ccc(-c2csnn2)cc1)=N\O the results were AID504770 inactive.
`CCOc1ccc(C2=C(C(=O)CC)Sc3nncn3N2C(=O)CC)cc1` gave Polio RdRp inh 82.
Screening CN(C)S(=O)(=O)c1cccc(CSc2nnc(COc3ccccc3F)n2N)c1 returned Polio RdRp inh inactive, AID504770 inactive, Mtb MbtI inh inactive and MenB inh inactive.
Screening C=CCNc1oc(Cc2ccccc2)nc1C#N returned Polio RdRp inh inactive, AID504770 inactive, Mtb MbtI inh inactive and MenB inh inactive.
O=C(NCCCN1CCN(Cc2ccccc2)CC1)c1cnn(-c2ccccc2)c1-n1cccc1 was read as Polio RdRp inh inactive, AID504770 inactive, Mtb MbtI inh inactive and MenB inh inactive.
`c1ccc(-c2cccc(-c3ccccn3)n2)nc1` gave Polio RdRp inh inactive, AID504770 inactive and Mtb MbtI inh inactive.
Screening CC1=CC(=O)C(CCCCCC2=CC(=O)C(C)=CC2=O)=CC1=O returned Polio RdRp inh inactive, AID504770 inactive, Mtb MbtI inh 95 and MenB inh inactive.
CCc1ccc(N2C(=O)CC(Sc3ccccn3)C2=O)cc1 (stereo unspecified) was read as Polio RdRp inh inactive, AID504770 inactive, Mtb MbtI inh 69.4 and MenB inh inactive.
`N#CC(C(=O)c1ccco1)c1nc2ccccc2[nH]1` (stereo unspecified) gave Polio RdRp inh inactive, AID504770 inactive, Mtb MbtI inh 98 and MenB inh inactive.
For OCCNCCOc1ccc(I)cc1 the results were Polio RdRp inh inactive, AID504770 inactive, Mtb MbtI inh inactive and MenB inh inactive.
For CCOc1ccc2c(c1)[nH]c(=S)n2C the results were Polio RdRp inh inactive, AID504770 inactive, Mtb MbtI inh 78 and MenB inh inactive.
For O=C1N=c2ccccc2=C1c1c(O)n(-c2cccc(F)c2)[nH]c1=O the results were Polio RdRp inh inactive, AID504770 inactive, Mtb MbtI inh 88 and MenB inh inactive.
For CCCOc1ccc(-c2nc(NCCN)c3ccccc3n2)cc1 the results were AID504770 -3.
Screening CCOC(=O)C1CCCN(C(=O)CSc2ccc(NC(C)=O)cc2)C1 (stereo unspecified) returned Polio RdRp inh inactive, AID504770 inactive, Mtb MbtI inh 67 and MenB inh inactive.
O=c1cc(O)c2ccccc2[nH]1 was read as Polio RdRp inh inactive, AID504770 inactive, Mtb MbtI inh inactive and MenB inh inactive.
For COc1ccc(-c2noc(CN3CCC(C(=O)Nc4ccccc4)CC3)n2)cc1OC the results were Polio RdRp inh inactive, AID504770 inactive, Mtb MbtI inh inactive and MenB inh inactive.
O=C1c2ccccc2C(=O)C2(O)OCCOC12O (stereo unspecified) was read as Polio RdRp inh 90.0, AID504770 inactive, Mtb MbtI inh inactive and MenB inh inactive.
Screening O=C(NCc1ccco1)c1ccccc1SCc1ccc(F)cc1 returned Polio RdRp inh inactive, AID504770 inactive and MenB inh inactive.
Screening Cc1ccc2cccc(I)c2n1 returned Polio RdRp inh inactive, AID504770 -2.5, Mtb MbtI inh inactive and MenB inh inactive.
Screening Cc1cc(C)nc(S/C=C/C(=O)c2ccc(Cl)cc2)n1 returned Polio RdRp inh inactive, AID504770 inactive, Mtb MbtI inh inactive and MenB inh inactive.
Screening CSc1ncc(/C=C2/C(=O)NC(=O)N(C3CCCCC3)C2=O)cn1 returned Polio RdRp inh inactive, AID504770 inactive, Mtb MbtI inh 71 and MenB inh inactive.
`C/C(=N\NC(=Nc1ccccc1)c1ccccn1)c1ccccn1` gave Polio RdRp inh inactive, AID504770 inactive, Mtb MbtI inh 64.5 and MenB inh inactive.
Screening CC(C)CNC(=O)c1cccc(S(=O)(=O)N2CCCCC2)c1 returned Polio RdRp inh inactive, AID504770 -4.8 and Mtb MbtI inh inactive.
For c1ccc(N=c2[n-][n+](-c3ccccc3)cn2-c2ccccc2)cc1 the results were Polio RdRp inh 85, AID504770 inactive and MenB inh inactive.
O=C(c1ccccc1)c1ccc(C(=O)O)c(C(=O)O)c1 was read as Polio RdRp inh inactive, AID504770 inactive, Mtb MbtI inh inactive and MenB inh 46.
For CCCc1nc2sc3c(c2c(=O)n1N)CCCC3 the results were Polio RdRp inh inactive, AID504770 inactive, Mtb MbtI inh inactive and MenB inh 33.
For O=c1[nH]sc2ccccc12 the results were Polio RdRp inh inactive, AID504770 inactive, Mtb MbtI inh inactive and MenB inh 51.
For O=C(Nc1ccc2c(c1)OCO2)c1cnn2c(C(F)(F)F)cc(-c3ccco3)nc12 the results were Polio RdRp inh inactive, AID504770 inactive, Mtb MbtI inh inactive and MenB inh inactive.
O=C(CNc1ncnc2ccccc12)NCCO was read as Polio RdRp inh inactive, AID504770 inactive, Mtb MbtI inh inactive and MenB inh inactive.
`c1ccc(NNC2=NCCCCC2)nc1` gave Polio RdRp inh inactive, AID504770 inactive, Mtb MbtI inh inactive and MenB inh inactive.
`CC1CCc2nc3ccc4ccccc4c3c(-c3ccc(O)c(O)c3)c2C1` (stereo unspecified) gave Polio RdRp inh inactive, AID504770 inactive and MenB inh inactive.
CCn1cc(C(=O)O)c(=O)c2cc(F)c(N3CCNCC3)nc21 was read as Polio RdRp inh inactive, AID504770 -3.5, Mtb MbtI inh inactive and MenB inh inactive.
For CN(C)C(CNCc1ccc(-n2cnc3ccccc32)cc1)c1ccco1 (stereo unspecified) the results were Polio RdRp inh inactive, AID504770 inactive, Mtb MbtI inh inactive and MenB inh 32.2.
N#CCSc1nc2ccccc2c(=O)n1CCn1c(SCC#N)nc2ccccc2c1=O was read as Polio RdRp inh inactive, AID504770 inactive, Mtb MbtI inh inactive and MenB inh inactive.
O=C(/C=c1/[nH]c(=O)/c(=C/c2cccc(C(F)(F)F)c2)s1)c1ccco1 was read as Polio RdRp inh inactive, AID504770 inactive, Mtb MbtI inh inactive and MenB inh inactive.
`CCN(C(=O)NC1(C(F)(F)F)Oc2ccc(Cl)cc2O1)C1CCCCC1` (stereo unspecified) gave Polio RdRp inh inactive, AID504770 inactive, Mtb MbtI inh 70.9 and MenB inh inactive.
For CC1CN(C(=S)c2ccccc2)CC(C)O1 (stereo unspecified) the results were Polio RdRp inh inactive, AID504770 inactive, Mtb MbtI inh 68 and MenB inh inactive.
CCN(C(=O)Cn1c(=O)oc2cc(Cl)ccc21)c1cccc(C(F)(F)F)c1 was read as Polio RdRp inh 82.
